In the library only some 2.4% were active in any assay of this set; here they are far more common.
Nrf2 activator: qHTS of Nrf2 Activators. AREc32 ARE-luciferase reporter (MCF7-derived line), luminescence, 24 h. Potency, µM (series often up to 46.1 µM), for inactives: top-dose activation, actives largely listed as activators. actives 0.31% (n = 410,000); note: % of control where 0% means no effect; nearly all actives have a fitted effect of over 65% in size
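Quantitative high-throughput format: AREc32 reporter cells, 1000 per well, received compound by pin transfer and were incubated 24 hr at 37 deg C, 5% CO2, before Steady-Glo luminescence detection.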
Nrf2 block: Nrf2 qHTS screen for inhibitors; A549 ARE-Fluc reporter, luciferase luminescence, 18-24 h; Potency, µM (top dose mostly 46 µM), without a hit: top-dose activity change, negative = inhibition, most hits filed as inhibitors; actives 2.1% (n = 360,000); AID 504444, 2011; note: % is set by controls: 0 for no effect and ±100 for the full control effect; nearly all actives have a fitted effect of over 60% in size
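Cells were seeded and rested 2 h, then exposed to compounds for 18-24 h. CellTiter-Fluor was read first as a viability measure. BugLite was added 15 min before the final luminescent read of ARE-luciferase activity in A549 cells.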
PINK1 modulator: A Quantitative High throughput Screen to Identify Chemical Modulators of PINK1 Expression; Potency, µM (top dose mostly 76.6 µM), for inactives: at the highest dose activation (PINK1 increase), most hits filed as activators; actives 0.2% (n = 410,000); PINK1 immunofluorescence, high-content cytometry, 24 h; active = well fitted activation curve with a large enough effect; inconclusive = small, poorly fitted or top-dose-only effect; cell line not stated here; note: % of control where 0% means no effect; nearly all actives have a fitted effect of over 65% in size
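Stable cell line treated 24 h with compounds at 5 concentrations (CCCP controls), then fixed and immunostained for PINK1 plus nuclear and cell stains; PINK1 immunofluorescence quantified by laser-scanning microplate cytometry.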
Epigenetic derep: Quantitative High-Throughput Screen for Regulators of Epigenetic Control. murine LDR cells, GFP reporter derepression, 30 h. Potency, µM (titrated, usually from 53.9 µM), inactives show at the highest dose GFP activation, usual class: activators. actives 0.2% (n = 280,000); note: % of control where 0% means no effect; nearly all actives have a fitted effect of over 60% in size
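Reporter derepression read as number of fluorescent GFP-positive objects, 20-120 um in size, counted by laser-scanning cytometer. Mouse LDR line with an epigenetically silenced CMV-GFP locus; compound incubation 30 h, 37 C.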
A549 tox: Nrf2 qHTS screen for inhibitors: counterscreen for cytotoxicity; A549 ARE-Fluc cells, CellTiter-Fluor viability, 18-24 h; Potency, µM (top dose mostly 46 µM), for inactives: top-dose activity change, negative = cytotoxicity, usual class: inhibitors; actives 0.16% (n = 390,000); note: % is set by controls: 0 for no effect and ±100 for the full control effect
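A549 ARE_Fluc cells in 5% FBS OPTI-MEM were exposed to compounds in concentration-response for 18-24 h at 37 deg C. Viability was read by CellTiter-Fluor fluorescence (Ex 405/Em 525) after 30 min, before the luciferase read.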
* marks the source's active call; other numbers are inactive results; ? = inconclusive; nt = no result shown; [ ] = dose if it differs, or a comment. Unless noted, calls come from the whole dose curve; as a rule, active = well fitted curve in the direction sought with a large enough effect; inconclusive = small, poorly fitted or top-dose-only effect, or another doubt; inactive = no such curve, though single readings can be large; an effect the other way counts as inactive or inconclusive. Potency is the fitted concentration of half-maximal effect.

SMILES	Nrf2 activator	Nrf2 block	PINK1 modulator	Epigenetic derep	A549 tox
CCCCN(C(C)=O)c1ccc2c(c1)C1CC2CCN1C(=O)OCc1ccccc1 (configuration not stated)	4%	23µM*	2%	nt	-10%
O=C(c1ccc(S(=O)(=O)Cc2cc(F)ccc2F)c([N+](=O)[O-])c1)N1CCOCC1	13µM*	nt	5%	nt	nt
Cc1ccc(S(=O)(=O)Nc2ccc(C(=O)N3CCN(c4ccccc4O)CC3)cc2)cc1[N+](=O)[O-]	3%	15µM*	3%	nt	-26%
Cc1ccc(S(=O)(=O)NCCC(=O)Nc2cc(S(=O)(=O)N(C)C)ccc2C)cc1C	-1%	7.3µM*	1%	nt	0%
O=[N+]([O-])c1ccc(/C=[N+](\[O-])[C@@H]2CCCC[C@@H]2/[N+]([O-])=C/c2ccc([N+](=O)[O-])o2)o1	10µM*	-4%	1%	nt	21µM*
O=C(CC(=O)c1ccccn1)c1ccccc1	7.9µM*	12%	-1%	nt	-5%
O=C(N/N=C\c1ccc([N+](=O)[O-])o1)C1COc2ccccc2O1 (configuration not stated)	0%	?	?	-4%	-20%
CC(C)Cn1c(N)c(C(=O)COC(=O)c2ccc(O)cc2)c(=O)n(C)c1=O	0%	-8%	-2%	-4%	0%
CCC1CCCCN1C(=O)CSc1nc(-c2ccc(OC)cc2)cc(C(F)(F)F)n1 (configuration not stated)	0%	21µM*	1%	0%	-6%
Cc1cc(OC(C)C(=O)Nc2cccnc2)ccc1Cl (configuration not stated)	-1%	10%	-1%	nt	2%
Cc1ccnc(NC(=O)c2ccc(NC(=O)CC3SC(N4CCCC4)=NC3=O)cc2)c1 (configuration not stated)	0%	?	0%	nt	-1%
Cc1ccc(C)c(S(=O)(=O)C(C#N)c2nc3ccccc3nc2N2CC(C)OC(C)C2)c1 (configuration not stated)	-1%	13µM*	?	-10%	nt
CCc1ccc(OCCNC(=O)c2cc(SC)ccc2Cl)cc1	0%	18µM*	1%	-1%	?
COc1cc(C(=O)N/N=C(\Cc2ncc[nH]2)c2ccccc2)cc(OC)c1OC	0%	15µM*	1%	-1%	?
COC(=O)C(C(C)=O)C(NC(=O)OC(C)(C)C)c1ccccc1 (configuration not stated)	nt	nt	nt	1%	nt
Cc1cc(C)cc(C(=O)NCC(=O)N2CCN(c3cccc(Cl)c3)CC2)c1	0%	21µM*	-2%	nt	-20%
Clc1ccc(-c2csc(=Nc3cccnc3)n2CCCn2ccnc2)cc1Cl	-1%	?	-1%	0%	-8%
CCOC(=O)c1c(C)[nH]c(C(=O)OCC(=O)Nc2cc(Cl)ccc2OC)c1C	2%	-11%	16%[38.3 µM]	4%	10%
O=C(Nc1cccs1)Nc1cccnc1Cl	11µM*	0%	5%	nt	2%
Cc1ccc([N+](=O)[O-])cc1-c1ccc(/C=N/NC(=O)CN2CCOCC2)o1	13µM*	-14%	2%	-1%	8%
Cc1cc(O)c(C(=O)/C=C/c2cccc([N+](=O)[O-])c2)c(=O)o1	22µM*	5%	-2%	-1%	2%
C#CCCCO/N=C1/C[C@@H](O)[C@@H](O)[C@@H]2[C@H]3C(=O)N(c4ccc(F)cc4F)C(=O)[C@@H]3CC[C@H]12	nt	nt	nt	1%[10.1 µM]	nt
FC(F)(F)c1cccc(-c2nc3nc(Cl)c(Cl)nc3[nH]2)c1	34%	?	2.8µM*	1%	?
COc1ccc(NC2=C(Cl)C(=O)N(CCc3ccccc3)C2=O)c(OC)c1	13µM*	1%	3%	7%	0%
CCCCc1nn2c(=O)cc(COC(=O)c3ccc(NC(=O)C4CCCCC4)cc3)nc2s1	0%	nt	0%	3%	6%
SMILES	Nrf2 activator	Nrf2 block	PINK1 modulator	Epigenetic derep	A549 tox
CCc1cccc(C)c1NC(=O)CSc1nc2ccccc2nc1Cc1ccccc1	0%	nt	-10%	-2%	-5%
CCN1/C(=C/c2ccc3cc(C)ccc3[n+]2C)Sc2ccc3sccc3c21	0%	18µM*	4%	10µM*	-25%
CC(=O)N1CC=C2C(C#N)=C(N)C(C#N)(C#N)[C@H](c3ccoc3)[C@H]2C1	2%	-19%	4%[38.3 µM]	-1%	0%
CCN1CCCC1CNC(=O)c1ccc(Cc2nc3ccccc3[nH]2)cc1 (configuration not stated)	nt	nt	nt	-2%	nt
O=C(NC1CCCC1)c1cn(C2CCCN(Cc3ccc4c(c3)OCCO4)C2)nn1 (configuration not stated)	nt	nt	0%	nt	nt
Cc1ccc(-c2csc3ncnc(N4CCN(S(=O)(=O)c5ccc(C#N)cc5)CC4)c23)cc1	0%	nt	1%	nt	nt
COc1cc2nc3c(c([Si](C)(C)C(C)(C)C)c2cc1OC)Cn1c-3cccc1=O	nt	nt	nt	7.9µM*	nt
COc1ccccc1CN1CCC2(CCC(CNC(=O)c3ccccc3N(C)C)O2)CC1 (configuration not stated)	nt	nt	-1%	nt	nt
Cc1ccccc1C1=C/C(=C(\SS/C(C(=O)c2ccc(OCC(=O)O)c(Cl)c2Cl)=C2\C=C(c3ccccc3C)SS2)C(=O)c2ccc(OCC(=O)O)c(Cl)c2Cl)SS1	0%	?	35µM*	nt	?
Cc1c(C(=O)O)c(O)cc2c1C(=O)c1c(O)c([C@@H]3O[C@H](CO)[C@@H](O)[C@H](O)[C@H]3O)c(O)c(O)c1C2=O	0%	?	-1%	nt	21µM*
CC(=O)Nc1c(O)cc(Br)c2nonc12	nt	6%	2%	nt	0%
O=C(CNC(=O)c1cccc2ccccc12)OC(C(=O)Nc1cc(C(F)(F)F)ccc1Cl)c1ccccc1 (configuration not stated)	nt	12%	nt	nt	7%
Cc1ccc(NS(=O)(=O)c2ccc(Cl)c(C(=O)Nc3ccccc3-c3nc4ccccc4[nH]3)c2)cc1C	2%	23µM*	19%	-3%	-27%
COCCCNC(=O)c1ccc([N+](=O)[O-])cc1	0%	18%	0%	-3%	-1%
Cn1c(=O)cc(SCC(=O)Nc2cccnc2)c2ccccc21	0%	?	1%	-1%	-3%
Cc1cc(NC(=O)c2sc(Nc3cccc(C(F)(F)F)c3)nc2N)no1	3%	16µM*	11%	0%	?
CCCCCC(=O)N/N=C/c1ccc([N+](=O)[O-])o1	2%	nt	5%[38.3 µM]	0%	-19%
Cn1c(=O)n(C)c2cc(S(=O)(=O)Nc3ccccc3)ccc21	5%	23µM*	-5%	-3%	-7%
Cn1c2cc(S(C)(=O)=O)sc2c2cnn(Cc3ccccc3F)c(=O)c21	nt	-2%	nt	nt	-4%
O=C(c1ccco1)c1cn(CCOc2ccc(F)cc2)c2ccccc12	4%	23µM*	-1%	-1%	-27%
CC(C)(C)C(=O)CSc1nc2ccsc2c(=O)n1Cc1ccccc1Cl	1%	nt	2%	0%	6%
S=C(N/N=C/c1ccc2ncccc2c1)Nc1ccccc1	0%	13µM*	-2%	1%	3%
CCCNC(=O)c1cnn2c(C(F)F)cc(-c3ccccc3)nc12	-1%	23µM*	1%	-1%	?
CCOc1ccc(N(CC(=O)Nc2ccc(C)c(C)c2)S(=O)(=O)c2c(C)noc2C)cc1	0%	13µM*	0%	3%	-12%
